# In all, about 5,500 compounds went through this assay and about 2,000 (36%) were called active. Not shown: some 18% with an inconclusive outcome. Some of the results follow. A number with no mark means an inactive call. Rule as the data show it: active = normalized growth mostly below about 0.91 (no sharp cut-off); inconclusive = no clear call, values can overlap the other calls; inactive = mostly above about 0.92.
# Experiment: chemical genetic growth profiling, strain panel (AID 1159580);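 also: tested at 20 µM; growth read once vehicle control cultures reached saturation at 30 °C; 1 = growth at the plate median or of vehicle wells; lower values mean less growth of the strain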
# Details: growth OD
smiles,measurement,setting,value
CC[C@@]1(O)C(=O)OCc2c1cc1n(c2=O)Cc2cc3cc(O)ccc3nc2-1,normalized growth,"S. cerevisiae deletion strains, locus YKL068W, active compounds read low",0.996
same,normalized growth,"S. cerevisiae deletion strains, locus YKL085W, strain MDH1 (second series), active compounds read low",1.01
same,normalized growth,"S. cerevisiae deletion strains, locus YKL085W, strain MDH1, active compounds read low",1.01
same,normalized growth,"S. cerevisiae deletion strains, locus YKL160W, strain elf1, active compounds read low",1.02
same,normalized growth,"S. cerevisiae deletion strains, locus YKL190W, strain CNB1, active compounds read low",1.02
same,normalized growth,"S. cerevisiae deletion strains, locus YKR001C, strain vps1, active compounds read low",1
same,normalized growth,"S. cerevisiae deletion strains, locus YKR026C, strain gcn3, active compounds read low",0.997
same,normalized growth,"S. cerevisiae deletion strains, locus YKR091W, strain srl3, active compounds read low",1.01
same,normalized growth,"S. cerevisiae deletion strains, locus YLL001W, strain dnm1, active compounds read low",1
same,normalized growth,"S. cerevisiae deletion strains, locus YLL026W, active compounds read low",1.02
same,normalized growth,"S. cerevisiae deletion strains, locus YLL041C, strain sdh2, active compounds read low",1.02
same,normalized growth,"S. cerevisiae deletion strains, locus YLR027C, strain aat2, active compounds read low",1
same,normalized growth,"S. cerevisiae deletion strains, locus YLR039C, strain RIC1, active compounds read low",1.03
same,normalized growth,"S. cerevisiae deletion strains, locus YLR058C, strain SHM2, active compounds read low",1.02
same,normalized growth,"S. cerevisiae deletion strains, locus YLR102C, strain apc9, active compounds read low",0.992
same,normalized growth,"S. cerevisiae deletion strains, locus YLR113W, strain HOG1, active compounds read low",0.942
same,normalized growth,"S. cerevisiae deletion strains, locus YLR221C, strain rsa3, active compounds read low",0.966
same,normalized growth,"S. cerevisiae deletion strains, locus YLR258W, strain gsy2, active compounds read low",1.03
same,normalized growth,"S. cerevisiae deletion strains, locus YLR262C, strain YPT6 (second series), active compounds read low",0.984
same,normalized growth,"S. cerevisiae deletion strains, locus YLR262C, strain YPT6, active compounds read low",1.04
same,normalized growth,"S. cerevisiae deletion strains, locus YLR268W, strain sec22, active compounds read low",0.96
same,normalized growth,"S. cerevisiae deletion strains, locus YLR320W, strain mms22, active compounds read low",0.884
same,normalized growth,"S. cerevisiae deletion strains, locus YLR330W, strain CHS5, active compounds read low",1.02
same,normalized growth,"S. cerevisiae deletion strains, locus YLR342W, strain FKS1 (second series), active compounds read low",0.995
same,normalized growth,"S. cerevisiae deletion strains, locus YLR342W, strain FKS1, active compounds read low",1.01
same,normalized growth,"S. cerevisiae deletion strains, locus YLR357W, strain rsc2, active compounds read low",1.03
same,normalized growth,"S. cerevisiae deletion strains, locus YLR370C, strain arc18, active compounds read low",1.01
same,normalized growth,"S. cerevisiae deletion strains, locus YLR371W, strain rom2, active compounds read low",0.994
same,normalized growth,"S. cerevisiae deletion strains, locus YLR384C, strain iki3, active compounds read low",1.02
same,normalized growth,"S. cerevisiae deletion strains, locus YLR418C, strain cdc73, active compounds read low",1.02
same,normalized growth,"S. cerevisiae deletion strains, locus YML016C, strain PPZ1, active compounds read low",1.02
same,normalized growth,"S. cerevisiae deletion strains, locus YML032C, strain rad52, active compounds read low",0.407 (active)
same,normalized growth,"S. cerevisiae deletion strains, locus YML120C, strain ndi1, active compounds read low",0.995
same,normalized growth,"S. cerevisiae deletion strains, locus YML124C, strain tub3, active compounds read low",0.983
same,normalized growth,"S. cerevisiae deletion strains, locus YMR058W, strain fet3, active compounds read low",1.01
same,normalized growth,"S. cerevisiae deletion strains, locus YMR078C, strain ctf18, active compounds read low",0.947
same,normalized growth,"S. cerevisiae deletion strains, locus YMR125W, strain sto1, active compounds read low",1.03
same,normalized growth,"S. cerevisiae deletion strains, locus YMR129W, active compounds read low",1.02
same,normalized growth,"S. cerevisiae deletion strains, locus YMR205C, strain PFK2, active compounds read low",0.98
same,normalized growth,"S. cerevisiae deletion strains, locus YMR223W, strain ubp8, active compounds read low",0.981
same,normalized growth,"S. cerevisiae deletion strains, locus YMR231W, strain pep5, active compounds read low",1
same,normalized growth,"S. cerevisiae deletion strains, locus YMR263W, strain SAP30, active compounds read low",1.03
same,normalized growth,"S. cerevisiae deletion strains, locus YMR307W, strain GAS1, active compounds read low",1.03
same,normalized growth,"S. cerevisiae deletion strains, locus YNL067W, strain RPL9B, active compounds read low",1.01
same,normalized growth,"S. cerevisiae deletion strains, locus YNL071W, strain lat1, active compounds read low",1.02
same,normalized growth,"S. cerevisiae deletion strains, locus YNL128W, strain TEP1, active compounds read low",1.02
same,normalized growth,"S. cerevisiae deletion strains, locus YNL183C, strain NPR1, active compounds read low",0.91
same,normalized growth,"S. cerevisiae deletion strains, locus YNL209W, strain ssb2, active compounds read low",1.03
same,normalized growth,"S. cerevisiae deletion strains, locus YNL233W, strain BNI4, active compounds read low",1.01
same,normalized growth,"S. cerevisiae deletion strains, locus YNL248C, strain rpa49, active compounds read low",1.03
same,normalized growth,"S. cerevisiae deletion strains, locus YNL250W, strain rad50, active compounds read low",0.429 (active)
same,normalized growth,"S. cerevisiae deletion strains, locus YNL271C, strain bni1, active compounds read low",0.991
same,normalized growth,"S. cerevisiae deletion strains, locus YNL298W, strain CLA4, active compounds read low",0.992
same,normalized growth,"S. cerevisiae deletion strains, locus YNL307C, strain MCK1, active compounds read low",0.979
same,normalized growth,"S. cerevisiae deletion strains, locus YNL322C, strain KRE1 (second series), active compounds read low",1.06
same,normalized growth,"S. cerevisiae deletion strains, locus YNL322C, strain KRE1, active compounds read low",1.01
same,normalized growth,"S. cerevisiae deletion strains, locus YNR049C, strain mso1, active compounds read low",1
same,normalized growth,"S. cerevisiae deletion strains, locus YNR052C, strain pop2, active compounds read low",0.997
same,normalized growth,"S. cerevisiae deletion strains, locus YOL012C, strain htz1",0.802
same,normalized growth,"S. cerevisiae deletion strains, locus YOL147C, strain pex11, active compounds read low",0.983
same,normalized growth,"S. cerevisiae deletion strains, locus YOR001W, strain rrp6, active compounds read low",0.967
same,normalized growth,"S. cerevisiae deletion strains, locus YOR061W, strain CKA2, active compounds read low",1.02
same,normalized growth,"S. cerevisiae deletion strains, locus YOR069W, strain VPS5, active compounds read low",1.02
same,normalized growth,"S. cerevisiae deletion strains, locus YOR070C, strain gyp1, active compounds read low",1.01
same,normalized growth,"S. cerevisiae deletion strains, locus YOR080W, strain dia2, active compounds read low",1.01
same,normalized growth,"S. cerevisiae deletion strains, locus YOR083W, strain WHI5, active compounds read low",1
same,normalized growth,"S. cerevisiae deletion strains, locus YOR106W, strain vam3, active compounds read low",1.03
same,normalized growth,"S. cerevisiae deletion strains, locus YOR136W, strain idh2, active compounds read low",0.971
same,normalized growth,"S. cerevisiae deletion strains, locus YOR144C, strain elg1, active compounds read low",0.988
same,normalized growth,"S. cerevisiae deletion strains, locus YOR184W, strain ser1, active compounds read low",0.972
same,normalized growth,"S. cerevisiae deletion strains, locus YOR231W, strain MKK1, active compounds read low",0.951
same,normalized growth,"S. cerevisiae deletion strains, locus YOR265W, strain rbl2, active compounds read low",0.984
same,normalized growth,"S. cerevisiae deletion strains, locus YOR270C, strain vph1, active compounds read low",1.03
same,normalized growth,"S. cerevisiae deletion strains, locus YOR290C, strain snf2, active compounds read low",1.03
same,normalized growth,"S. cerevisiae deletion strains, locus YOR316C, strain cot1, active compounds read low",0.987
same,normalized growth,"S. cerevisiae deletion strains, locus YPL051W, strain arl3, active compounds read low",1
same,normalized growth,"S. cerevisiae deletion strains, locus YPL055C, strain LGE1, active compounds read low",1.02
same,normalized growth,"S. cerevisiae deletion strains, locus YPL078C, strain atp4, active compounds read low",1.04
same,normalized growth,"S. cerevisiae deletion strains, locus YPL106C, strain sse1, active compounds read low",1.06
same,normalized growth,"S. cerevisiae deletion strains, locus YPL240C, strain hsp82, active compounds read low",1.01
same,normalized growth,"S. cerevisiae deletion strains, locus YPL241C, strain CIN2, active compounds read low",1.01
same,normalized growth,"S. cerevisiae deletion strains, locus YPL256C, strain CLN2, active compounds read low",0.945
same,normalized growth,"S. cerevisiae deletion strains, locus YPR119W, strain clb2, active compounds read low",0.982
same,normalized growth,"S. cerevisiae deletion strains, locus YPR141C, strain kar3, active compounds read low",0.999
same,normalized growth,"S. cerevisiae deletion strains, locus YPR163C, strain tif3, active compounds read low",0.991
same,normalized growth,"S. cerevisiae deletion strains, locus YPR167C, strain met16, active compounds read low",0.987
same,normalized growth,"S. cerevisiae deletion strains, strain wtn01, active compounds read low",0.97
same,normalized growth,"S. cerevisiae strains, strain wild type, active compounds read low",1.02

# Reference: PubChem BioAssay AID1159580 (chemical genetic matrix, 2015)
